These results are taken from PubChem BioAssay (Tox21).

A short description of experiment [1]: Nuclear factor erythroid 2-related factor 2/antioxidant responsive element (Nrf2/ARE) small molecule agonists: qHTS cell viability counter screen in human keratinocytes (AID 1919968; active = well fitted curve in the direction sought with a large enough effect in the repeat runs; an effect the other way counts as inactive or inconclusive; also: nearly all actives have a fitted effect of over 55% in size). Summed up:
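KeratinoSens cells (HaCaT keratinocytes stably carrying an ARE-luciferase reporter) were seeded at 1,500 cells/well and rested 5 h at 37 C/5% CO2. They were then exposed to compounds in DMSO for 23 h. Viability was read by CellTiter-Fluor fluorescence after 1 h.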

The nature of experiment [2]: Nuclear factor erythroid 2-related factor 2/antioxidant responsive element (Nrf2/ARE) small molecule agonists: luciferase reporter gene qHTS assay in human keratinocytes (AID 1919969). Also: nearly all actives have a fitted effect of over 35% in size. Also: potency is read from the fitted curve at half-maximal effect.
Experiment [3] deals with Gonadotropin-releasing hormone receptor (Homo sapiens) (UniProt P30968). Put plainly: Human gonadotropin-releasing hormone receptor (GnRHR) small molecule agonists, calcium flux assay in GnRHR-HEK293 cells (AID 1920063). Also: nearly all actives have a fitted effect of over 35% in size. The method in brief: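 HEK293 cells stably expressing human GnRHR were plated 18 h at 37 °C, loaded with calcium dye 1 h at 37 °C, then given compound in agonist mode; fluorescence (Ex/Em 480/540) read kinetically for 3 min at 1 s intervals.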

For experiment [4], the target named is KiSS-1 receptor (Homo sapiens) (UniProt Q969F8). Nature of the experiment: Human kisspeptin (KISS1R) small molecule agonists, calcium flux assay in KISS1R-HEK293 cells (AID 1920064; active = well fitted curve in the direction sought with a large enough effect in the repeat runs; an effect the other way counts as inactive or inconclusive). Summed up: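 HEK293 cells stably expressing human KISS1R were plated 18 h at 37 °C, loaded with calcium dye for 1 h at 37 °C, then given compound by pin tool. Fluorescence (Ex/Em 480/540) was read kinetically for 3 min.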

The nature of experiment [5]: G protein-coupled receptor (GPCR) small molecule agonists, calcium flux assay: HEK293 wild type cell line counter screen (AID 1920065). The method in brief:
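Cells were plated and cultured 18 h at 37 C/5% CO2, then loaded with calcium dye for 1 h at 37 C. Compounds in DMSO were pin-transferred in agonist mode, and fluorescence (Ex/Em 480/540) was read kinetically for 3 min at 1 s intervals.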

Experiment [6] in a line: p53 small molecule agonists, cell-based qHTS assay with human liver microsomes (AID 1963577). The method in brief:
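Compounds act here after metabolic activation: human liver microsomes and NADPH, both at 0.5 mg/mL final, were co-added to p53RE-bla cells. Incubation ran 16 h at 37 C, followed by LiveBLAzer detection.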

Experiment [7] is described as follows: p53 small molecule agonists, cell-based qHTS assay with rat liver microsomes (AID 1963578). The method in brief:
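Read-out is beta-lactamase reporter fluorescence (LiveBLAzer, 2 h, room temperature, dark) in p53RE-bla cells treated 16 h at 37 C with compound, rat liver microsomes and NADPH, both 0.5 mg/mL final.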

The nature of experiment [8]: p53 small molecule agonists, cell-based qHTS assay with human liver microsomes: qHTS cell viability counter screen (AID 1963579). Also: nearly all actives have a fitted effect of over 45% in size. The method in brief:
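Cells carrying the p53 response-element beta-lactamase reporter are treated for 16 h at 37 C with test compounds in the presence of human liver microsomes and NADPH (both 0.5 mg/mL final); ATP-based CellTiter-Glo luminescence then reports viability.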

Experiment [9] can be described thus: p53 small molecule agonists, cell-based qHTS assay with rat liver microsomes: qHTS cell viability counter screen (AID 1963580). Also: nearly all actives have a fitted effect of over 45% in size. The method in brief: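 p53RE-bla HCT-116 cells were exposed 16 h at 37 C to compounds with rat liver microsomes (0.5 mg/mL) and NADPH (0.5 mg/mL). Viability was measured in the same wells as ATP content by CellTiter-Glo luminescence.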

A short description of experiment [10]: p53 small molecule agonists, cell-based qHTS assay: qHTS cell viability counter screen (AID 1963581). Also: nearly all actives have a fitted effect of over 45% in size. Summed up: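 p53RE-bla HCT-116 cells were exposed to compounds for 16 h at 37 C; after the beta-lactamase FRET read in the same wells, CellTiter-Glo was added and luminescence (intracellular ATP) read after 30 min at room temperature.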
Experiment [11] concerns the target 5-hydroxytryptamine receptor 2A (Homo sapiens) (UniProt P28223). Put plainly: 5-hydroxytryptamine receptor 2A (HTR2A) small molecule antagonists, cell-based qHTS assay (AID 1963586). Also: nearly all actives have a fitted effect of over 45% in size. The method in brief:
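Antagonist-mode intracellular calcium assay: DOI (4 nM) added after 5 min compound pre-incubation at room temperature to dye-loaded HTR2A-CHO cells. Fluorescence followed for 3 min, sampled every second.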

The target is the same in experiment [12]. Put plainly: 5-hydroxytryptamine receptor 2A (HTR2A) small molecule agonists, cell-based qHTS assay (AID 1963587). Also: nearly all actives have a fitted effect of over 30% in size. The method in brief:
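CHO cells stably expressing human HTR2A, plated 18 h, loaded with calcium dye 1 h at 37 C. Agonist mode: compounds added and intracellular calcium fluorescence recorded kinetically for 2 min at 1 sec intervals.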

In experiment [13] the target is Muscarinic acetylcholine receptor M1 (Homo sapiens) (UniProt P11229). Put plainly: Cholinergic receptor muscarinic 1 (CHRM1) small molecule antagonists, cell-based qHTS assay (AID 1963588). Also: nearly all actives have a fitted effect of over 40% in size. Summed up:
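CHRM1-CHO calcium-flux assay, antagonist mode. Cells were seeded 18 h, dye-loaded 1 h at 37 C and given compound for 5 min at RT, then acetylcholine was added at 50nM. FDSS fluorescence was read 3 min; 15 concentrations, three runs.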

Experiment [14] addresses Beta-2 adrenergic receptor (Homo sapiens) (UniProt P07550). Put plainly: Adrenergic beta2 receptor (ADRB2) small molecule antagonists, cell-based qHTS assay (AID 1963592). Also: series mostly up to about 92 µM; nearly all actives have a fitted effect of over 50% in size. Summed up:
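Cells (CHO, stable ADRB2 overexpression) incubated 18-20hr at 37C; compounds added from DMSO; agonist mix (1nM isoproterenol, 100uM IBMX, 25uM Ro-20-1724) added; 0.5hr RT; d2-cAMP and anti-cAMP-cryptate added; 1hr RT; 665/615 nm read.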

The target is the same in experiment [15]. Nature of the experiment: Adrenergic beta2 receptor (ADRB2) small molecule agonists, cell-based qHTS assay (AID 1963593).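 Also: CHO cells stably overexpressing human ADRB2.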 The method in brief:
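CHO cells stably over-expressing ADRB2 were plated overnight at 37C, then dosed with compounds plus a stimulation mix containing 100uM IBMX and 25uM Ro-20-1724 for 0.5hr at room temperature. cAMP was measured by HTRF competition, 1hr.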

Experiment [16] concerns the target D(2) dopamine receptor (Homo sapiens) (UniProt P14416). Nature of the experiment: Dopamine D2 receptor (DRD2) small molecule agonists, cell-based qHTS assay (AID 1963594). Also: nearly all actives have a fitted effect of over 35% in size. The method in brief:
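HEK293 cells stably expressing human DRD2, pre-treated with PDE inhibitor Ro20-1724 (0.1 mM final) and compound 10 min at room temperature, then stimulated with NKH477 (200nM […]) for 30 min. cAMP read by HTRF (665/620 nm).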

The target is the same in experiment [17]. Put plainly: Dopamine D2 receptor (DRD2) small molecule antagonists, cell-based qHTS assay (AID 1963595; active = well fitted inhibition curve with a large enough effect in the signal ratio in the repeat runs, with a control signal flat; the % refers to the signal ratio). Summed up: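 HTRF cAMP read-out at 665 and 620 nm emission (340 nm excitation). Antagonist mode: compounds were tested against 12 nM quinpirole in DRD2-HEK293 cells, with 200 nM NKH477 raising cAMP and 0.1 mM Ro20-1724 blocking its breakdown.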
The nature of experiment [18]: p53 small molecule agonists, cell-based qHTS assay (AID 1963582; active = well fitted activation curve with a large enough effect in the signal ratio in the repeat runs, not every such curve was filed as active; the % refers to the signal ratio; also: potency is read from the fitted curve at half-maximal effect). Summed up: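 p53RE-bla beta-lactamase reporter cells rested 5 h at 37 C/5% CO2, then received compounds in DMSO by pin transfer and were incubated 16 h at 37 C. LiveBLAzer B/G FRET substrate was loaded for 2 h at room temperature before fluorescence reading.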
The nature of experiment [19]: cAMP Responsive Elements (CRE) small molecule agonists, cell-based qHTS assay (AID 1963590). The method in brief:
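CRE-bla HEK 293T cells in DMEM with 10% dialyzed FBS, NEAA, pyruvate and 25 mM HEPES were plated 18 h at 37 C/5% CO2, then exposed to compounds in DMSO for 3 h before LiveBLAzer B/G FRET substrate addition.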

Experiment [20] in a line: cAMP Responsive Elements (CRE) small molecule antagonists, cell-based qHTS assay (AID 1963591; active = well fitted inhibition curve with a large enough effect in the signal ratio in the repeat runs, not every such curve was filed as active; the % refers to the signal ratio). Summed up: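 CRE-bla HEK293T cells were plated 18 h at 37 °C/5% CO2, pinned with compound in DMSO, then stimulated with NKH477 at 0.25 uM final for 3 h. LiveBLAzer B/G FRET substrate was added and plates incubated 2 h at room temperature.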

Structures are written as SMILES. Values joined by “and” are separate entries in the source; they are usually repeats but may differ in a detail not shown here. Identical values can stand only once. Records with an inconclusive call do not appear. Active and inactive are the calls of the source. Unless noted, calls follow the shape of the full dose curve.

Beta-2 adrenergic receptor (Homo sapiens), sequence (P07550 whole entry, looked up): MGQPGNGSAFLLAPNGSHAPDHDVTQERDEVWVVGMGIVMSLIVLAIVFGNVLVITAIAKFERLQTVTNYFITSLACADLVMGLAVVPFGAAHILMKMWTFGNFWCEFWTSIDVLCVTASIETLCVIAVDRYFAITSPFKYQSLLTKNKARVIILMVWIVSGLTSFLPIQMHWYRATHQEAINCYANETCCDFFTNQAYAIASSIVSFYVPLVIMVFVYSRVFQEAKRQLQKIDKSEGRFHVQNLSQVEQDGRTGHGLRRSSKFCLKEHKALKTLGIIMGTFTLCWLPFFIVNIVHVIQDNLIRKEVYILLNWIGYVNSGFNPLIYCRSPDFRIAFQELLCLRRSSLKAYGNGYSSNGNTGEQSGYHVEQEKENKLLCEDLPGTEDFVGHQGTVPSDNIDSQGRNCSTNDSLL
5-hydroxytryptamine receptor 2A (Homo sapiens), sequence (P28223 whole entry, looked up): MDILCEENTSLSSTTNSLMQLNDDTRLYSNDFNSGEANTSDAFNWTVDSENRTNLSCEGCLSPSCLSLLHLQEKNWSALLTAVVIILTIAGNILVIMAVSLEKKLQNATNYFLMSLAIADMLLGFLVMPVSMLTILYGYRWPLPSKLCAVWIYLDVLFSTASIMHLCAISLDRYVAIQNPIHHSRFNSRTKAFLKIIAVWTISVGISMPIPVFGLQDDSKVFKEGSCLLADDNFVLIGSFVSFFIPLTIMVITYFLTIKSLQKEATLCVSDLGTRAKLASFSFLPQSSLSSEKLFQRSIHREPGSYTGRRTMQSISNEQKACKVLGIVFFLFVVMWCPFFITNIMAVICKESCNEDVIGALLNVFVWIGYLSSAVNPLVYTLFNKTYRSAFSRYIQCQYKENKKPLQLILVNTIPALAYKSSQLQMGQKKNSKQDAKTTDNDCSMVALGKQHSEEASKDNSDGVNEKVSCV
D(2) dopamine receptor (Homo sapiens), sequence (P14416 whole entry, looked up): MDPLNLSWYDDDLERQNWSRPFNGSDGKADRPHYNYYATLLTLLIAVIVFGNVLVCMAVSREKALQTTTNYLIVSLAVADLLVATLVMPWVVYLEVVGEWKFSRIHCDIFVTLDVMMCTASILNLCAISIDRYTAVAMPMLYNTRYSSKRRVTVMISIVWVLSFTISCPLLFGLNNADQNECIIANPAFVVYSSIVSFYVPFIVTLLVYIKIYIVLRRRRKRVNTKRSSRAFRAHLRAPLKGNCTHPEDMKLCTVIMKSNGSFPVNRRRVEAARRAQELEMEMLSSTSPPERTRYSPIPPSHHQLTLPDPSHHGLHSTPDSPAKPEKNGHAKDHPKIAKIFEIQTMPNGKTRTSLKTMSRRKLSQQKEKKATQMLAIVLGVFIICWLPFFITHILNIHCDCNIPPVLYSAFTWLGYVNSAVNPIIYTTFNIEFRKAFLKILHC
Gonadotropin-releasing hormone receptor (Homo sapiens), sequence (P30968 whole entry, looked up): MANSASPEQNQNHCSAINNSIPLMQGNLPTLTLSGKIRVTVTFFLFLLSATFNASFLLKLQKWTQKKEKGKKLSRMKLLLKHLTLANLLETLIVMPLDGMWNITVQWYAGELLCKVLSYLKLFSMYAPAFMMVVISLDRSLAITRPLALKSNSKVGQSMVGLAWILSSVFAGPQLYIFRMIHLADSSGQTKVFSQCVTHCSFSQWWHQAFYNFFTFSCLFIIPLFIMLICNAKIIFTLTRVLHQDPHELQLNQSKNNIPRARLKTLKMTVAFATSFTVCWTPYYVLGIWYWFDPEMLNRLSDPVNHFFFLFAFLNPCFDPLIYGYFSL
KiSS-1 receptor (Homo sapiens), sequence (Q969F8 whole entry, looked up): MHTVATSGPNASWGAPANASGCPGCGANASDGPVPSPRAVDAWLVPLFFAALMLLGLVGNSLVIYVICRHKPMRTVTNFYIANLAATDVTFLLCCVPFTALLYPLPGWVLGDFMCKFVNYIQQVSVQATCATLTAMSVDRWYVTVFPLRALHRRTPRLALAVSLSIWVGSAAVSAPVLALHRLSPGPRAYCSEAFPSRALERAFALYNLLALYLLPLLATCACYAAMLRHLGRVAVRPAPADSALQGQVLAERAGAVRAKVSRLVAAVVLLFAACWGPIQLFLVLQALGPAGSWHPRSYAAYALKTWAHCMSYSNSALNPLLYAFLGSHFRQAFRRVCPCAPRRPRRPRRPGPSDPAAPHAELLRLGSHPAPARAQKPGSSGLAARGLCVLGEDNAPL
Muscarinic acetylcholine receptor M1 (Homo sapiens), sequence (P11229 whole entry, looked up): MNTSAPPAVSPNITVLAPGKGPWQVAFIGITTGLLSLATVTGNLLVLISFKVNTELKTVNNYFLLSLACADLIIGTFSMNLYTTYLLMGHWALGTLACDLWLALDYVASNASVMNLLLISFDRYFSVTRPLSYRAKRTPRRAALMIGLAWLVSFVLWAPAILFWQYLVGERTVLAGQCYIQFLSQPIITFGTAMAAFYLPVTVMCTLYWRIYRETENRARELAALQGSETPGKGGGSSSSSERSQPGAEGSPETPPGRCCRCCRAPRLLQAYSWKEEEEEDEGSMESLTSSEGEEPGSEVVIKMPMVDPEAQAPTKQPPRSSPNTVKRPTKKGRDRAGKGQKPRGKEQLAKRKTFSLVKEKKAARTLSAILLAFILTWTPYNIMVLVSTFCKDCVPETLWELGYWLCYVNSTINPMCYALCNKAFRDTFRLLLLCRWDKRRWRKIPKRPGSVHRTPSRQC

As for `CCCCC/C=C\C/C=C\CCCCCCCC(=O)O`, the Potency result in [1], in experiment [3], in experiment [4], in experiment [5], in experiment [6] and in experiment [7] was “inactive” in each case. Besides, the Potency entry in experiment [8], in [9], in experiment [10], in experiment [11], in [12] and in experiment [13] was “inactive” throughout. The Potency result in [14], in [15], in experiment [16] and in [17] was “inactive” each time. For the same compound, the Potency in experiment [2] is 60.1 µM (active) and 68.6 µM (active).
Take `CC1(C)O[C@@H]2C[C@H]3[C@@H]4C[C@H](F)C5=CC(=O)CC[C@]5(C)[C@H]4[C@@H](O)C[C@]3(C)[C@]2(C(=O)CO)O1`: the Potency result in experiment [1], in [2], in experiment [3], in experiment [4], in experiment [5] and in [6] was “inactive” each time. Moreover, the Potency result in [7], in experiment [8], in experiment [9], in experiment [10], in [18] and in experiment [19] was “inactive” throughout. For the same compound, the Potency entry in experiment [14], in [16] and in experiment [17] was “inactive” throughout.
In the case of `C[C@]12C=CC(=O)C=C1CC[C@@H]1[C@@H]2[C@@H](O)C[C@@]2(C)[C@H]1CC[C@]2(O)C(=O)CO`, the Potency result in experiment [1], in experiment [2], in experiment [3], in [4], in experiment [5] and in experiment [6] was “inactive” each time. Also, the Potency entry in experiment [7], in experiment [8], in experiment [9], in experiment [10], in experiment [18] and in experiment [19] was “inactive” each time. The Potency entry in experiment [20], in experiment [14], in [16] and in experiment [17] was “inactive” throughout.
`CCC1(c2ccccc2)C(=O)NCNC1=O`: the Potency entry in experiment [1], in experiment [2], in experiment [3], in experiment [4], in experiment [5] and in experiment [6] was “inactive” each time. The Potency entry in [7], in [8], in experiment [9], in experiment [10], in [18] and in [19] was “inactive” throughout. Also, the Potency result in [20], in experiment [14] and in [17] was “inactive” in each case.
Take `CCOC(=O)c1ccc(O)cc1`: the Potency entry in [1], in experiment [2], in experiment [3], in experiment [4], in experiment [5] and in [6] was “inactive” in each case. Further, the Potency result in [7], in experiment [8], in experiment [9], in experiment [10], in experiment [11] and in experiment [12] was “inactive” throughout. Besides, the Potency result in experiment [13], in experiment [19], in experiment [20], in experiment [14], in [16] and in experiment [17] was “inactive” each time.
With `C#C[C@]1(O)CC[C@H]2[C@@H]3CCc4cc(O)ccc4[C@H]3CC[C@@]21C`, the Potency result in experiment [1], in experiment [2], in [3], in experiment [4], in [5] and in experiment [6] was “inactive” each time. The Potency entry in experiment [7], in experiment [8], in experiment [9], in [10], in [14] and in [15] was “inactive” throughout. For the same compound, the Potency entry in experiment [16] and in experiment [17] was “inactive” throughout. Moreover, the Potency in experiment [18] is 16.1 µM (active).
With `CC1(C)NC(=O)N(c2ccc([N+](=O)[O-])c(C(F)(F)F)c2)C1=O`, the Potency result in experiment [1], in experiment [2], in experiment [3], in experiment [4], in experiment [5] and in [6] was “inactive” in each case. The Potency result in experiment [7], in experiment [8], in experiment [9], in experiment [10], in experiment [11] and in experiment [12] was “inactive” throughout. In addition, the Potency entry in experiment [13], in experiment [19], in [20], in experiment [14], in experiment [15] and in [16] was “inactive” each time. The Potency result in experiment [17] is “inactive”.
On to `NC(=O)NO`, for which the Potency result in [1], in experiment [2], in experiment [3], in experiment [4], in experiment [5] and in [6] was “inactive” throughout. Also, the Potency result in experiment [7], in experiment [8], in [9], in [10], in [18] and in [19] was “inactive” throughout. The Potency result in experiment [20], in [14], in [15], in [16] and in experiment [17] was “inactive” in each case.
